Results on 12 molecules are retold here after PubChem BioAssay (NCI).

Molecules are shown by their SMILES. Compounds without any hit were thinned out: in the full panel of roughly 83,000, 20% have a hit.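 Results are percent growth after 48 hours of single-concentration exposure. 100 means growth as in untreated cells, lower positive values show inhibition; negative values down to -100 show cell death.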 A number with no mark means an inactive call. The source made the active and inactive calls. How the source made its calls: active means growth percent below 10; inactive means the rest.

Some test systems named below: RPMI-8226 leukemia; OVCAR-8 ovarian; OVCAR-5 ovarian; OVCAR-4 ovarian; SK-OV-3 ovarian; IGROV1 ovarian; OVCAR-3 ovarian; HS 578T breast; NCI/ADR-RES ovarian; T-47D breast.
What all share (assay): NCI-60 one-dose screen, 48 h (100 = growth as untreated, 0 = no growth, -100 = all killed)
Common to all, as to details: 10 µM unless noted

Take `c1cc(CNC23CC4CC(CC(C4)C2)C3)cc(C[N+](Cc2cccc(CNC34CC5CC(CC(C5)C3)C4)c2)(Cc2cccc(CNC34CC5CC(CC(C5)C3)C4)c2)Cc2cccc(CNC34CC5CC(CC(C5)C3)C4)c2)c1` (stereo not given): the growth was -11.6% [42 µM] (active) with RPMI-8226 leukemia; 7.24% [42 µM] (active) with OVCAR-8 ovarian; 7.78% [42 µM] (active) in the test with OVCAR-5 ovarian; 29.5% [42 µM] in the test with OVCAR-4 ovarian; 61.9% [42 µM] with SK-OV-3 ovarian; 10.9% [42 µM] in the test with IGROV1 ovarian. The growth with OVCAR-3 ovarian was -26.9% [42 µM] (active); in the test on HS 578T breast it was 58.2% [42 µM]; in the test with NCI/ADR-RES ovarian, 21.5% [42 µM]; with T-47D breast, 24% [42 µM].

On to `CCOC(=O)C1=C(C)n2nc(CC#N)c(C#N)c2NC1c1ccc(Cl)cc1` (stereo not given), for which the growth in the test with RPMI-8226 leukemia was 101%; with OVCAR-8 ovarian, 108%; with OVCAR-5 ovarian it was 103%; in the test with OVCAR-4 ovarian, 99.3%; with SK-OV-3 ovarian, 105%; in the test on IGROV1 ovarian it was 84.1%. Besides, the growth is 89.3% in the test with OVCAR-3 ovarian, 106% in the test with HS 578T breast, 91.9% with NCI/ADR-RES ovarian and 110% in the test on T-47D breast.

Take `O=C1C(Cl)=C(NCCCN(CCCNC2=C(Cl)C(=O)c3ccccc3C2=O)C2=C(Cl)C(=O)c3ccccc3C2=O)C(=O)c2ccccc21`: the growth is 45.4% in the test on RPMI-8226 leukemia; 39.2% in the test with OVCAR-8 ovarian; 121% in the test with OVCAR-5 ovarian; 33.9% in the test with OVCAR-4 ovarian; 93.8% with SK-OV-3 ovarian; 54.8% with IGROV1 ovarian. Moreover, the growth in the test with OVCAR-3 ovarian was -0.584% (active); with HS 578T breast, 67.6%; in the test on NCI/ADR-RES ovarian, 76.1%; in the test on T-47D breast, 51.8%.

Turning to `CN(C)[C@@H]1C(=O)C(C(N)=O)=C(O)[C@@]2(O)C(=O)C3=C(O)c4c(O)cc(CN5CCc6ccccc6C5)c(Cl)c4C[C@H]3C[C@@H]12`, the growth in the test with RPMI-8226 leukemia is -46.2% (active); in the test on OVCAR-8 ovarian, -80.9% (active); in the test on OVCAR-5 ovarian, -87.1% (active); in the test with OVCAR-4 ovarian, -44.5% (active); with SK-OV-3 ovarian, -93.3% (active); in the test on IGROV1 ovarian, -73.2% (active). The growth was -83.3% (active) in the test with OVCAR-3 ovarian, -57.7% (active) with HS 578T breast, -83.7% (active) in the test with NCI/ADR-RES ovarian and -41.4% (active) in the test on T-47D breast.

On to `CC1(C)[C@@H](O)CC[C@]2(C)[C@H]3CC[C@@H]4[C@H]5[C@H](c6cn(-c7ccccc7)nn6)CC[C@]5(CO)CC[C@@]4(C)[C@]3(C)CC[C@@H]12`, for which the growth in the test on RPMI-8226 leukemia was 73.2%; with OVCAR-8 ovarian, 85.2%; with OVCAR-5 ovarian, 118%; in the test on OVCAR-4 ovarian, 98.3%; with SK-OV-3 ovarian, 103%; in the test with IGROV1 ovarian, 119%. Moreover, the growth was 88.2% in the test on OVCAR-3 ovarian, 94.6% in the test with HS 578T breast, 80.9% with NCI/ADR-RES ovarian and 63.9% with T-47D breast.

Regarding `COc1ccc(Nc2nc(SCC(C)C)nc(-c3ccc(F)cc3)c2C#N)cc1`, the growth with RPMI-8226 leukemia was 88%; in the test on OVCAR-8 ovarian, 89.4%; in the test with OVCAR-5 ovarian, 94.3%; in the test with OVCAR-4 ovarian, 80.9%; in the test with SK-OV-3 ovarian, 73.4%; in the test with IGROV1 ovarian it was 71.4%. Besides, the growth in the test on OVCAR-3 ovarian was 21%; in the test with HS 578T breast, 79.1%; in the test with NCI/ADR-RES ovarian it was 40.3%; in the test on T-47D breast, 65%.

In the case of `CC(=O)Oc1c2c(nc3c1c1ccccc1n3Cc1ccccc1)-c1ccccc1C2`, the growth is 73.3% in the test with RPMI-8226 leukemia; 88.4% in the test with OVCAR-8 ovarian; 97% in the test on OVCAR-5 ovarian; 83.9% in the test on OVCAR-4 ovarian; 92% in the test with SK-OV-3 ovarian; 81.1% in the test with IGROV1 ovarian. For the same molecule, the growth in the test with OVCAR-3 ovarian is 79%; in the test on HS 578T breast it was 94.4%; in the test on NCI/ADR-RES ovarian it was 85.5%; in the test on T-47D breast, 56.7%.

As for `COc1cc(/C=C/C(=O)c2ccc(NC(=O)CSc3nnc(-c4cc(OC)c(OC)c(OC)c4)n3-c3ccccc3)cc2)cc(OC)c1OC`, the growth in the test with RPMI-8226 leukemia is -13.1% (active); in the test with OVCAR-8 ovarian it was 10%; in the test on OVCAR-5 ovarian, 61.4%; in the test on OVCAR-4 ovarian, 54.8%; in the test with SK-OV-3 ovarian it was 38%; in the test with IGROV1 ovarian, 7.57% (active). The growth in the test with OVCAR-3 ovarian was -17.8% (active); in the test on HS 578T breast, 83.1%; with NCI/ADR-RES ovarian, 44.3%; in the test on T-47D breast, 50.3%.

Consider `CCOC(=O)c1c(-c2ccc(O)cc2)c(C#N)c2c(C#N)c(N)nn2c1N`, for which the growth in the test with RPMI-8226 leukemia is 38.7%; in the test with OVCAR-8 ovarian it was 70.8%; in the test with OVCAR-5 ovarian, 89.3%; in the test on OVCAR-4 ovarian, 81%; with SK-OV-3 ovarian, 75.5%; in the test on IGROV1 ovarian, 52.3%. In addition, the growth in the test on OVCAR-3 ovarian is 66.3%; in the test with HS 578T breast, 70.2%; in the test on NCI/ADR-RES ovarian it was 95.9%; in the test with T-47D breast, 28.2%.

Turning to `COc1cc(C2=NNC(c3ccc(N(C)C)cc3)C2)cc(OC)c1OC` (stereo not given), the growth was 16% in the test on RPMI-8226 leukemia; 24.7% with OVCAR-8 ovarian; 30.4% in the test with OVCAR-5 ovarian; 52.2% in the test with OVCAR-4 ovarian; 19.5% in the test with SK-OV-3 ovarian; 35.4% in the test on IGROV1 ovarian. Besides, the growth is 5.84% (active) in the test with OVCAR-3 ovarian, -21.7% (active) in the test with HS 578T breast, -20.7% (active) in the test with NCI/ADR-RES ovarian and 45.8% in the test on T-47D breast.

As for `Nc1ccc(C(=O)Nc2cccc(C(=O)Nc3ccc4c(O)c(N=Nc5ccc(N=Nc6ccc(S(=O)(=O)O)cc6)cc5)c(S(=O)(=O)O)cc4c3)c2)cc1`, the growth was 103% in the test with RPMI-8226 leukemia; 110% in the test with OVCAR-8 ovarian; 106% in the test on OVCAR-5 ovarian; 101% with OVCAR-4 ovarian; 101% with SK-OV-3 ovarian; 102% with IGROV1 ovarian. Also, the growth in the test with OVCAR-3 ovarian is 107%; in the test with HS 578T breast, 106%; with NCI/ADR-RES ovarian, 99.2%; in the test on T-47D breast, 108%.

In the case of `COC(=O)c1oc2c(C(=O)/C=C/c3ccc(OC)cc3)c(OCCCN3CCCCC3)ccc2c1C`, the growth was -65.7% (active) in the test with RPMI-8226 leukemia; -22.7% (active) in the test with OVCAR-8 ovarian; 23.3% with OVCAR-5 ovarian; 14.1% with OVCAR-4 ovarian; 28.5% in the test on SK-OV-3 ovarian; 9.13% (active) in the test on IGROV1 ovarian. Besides, the growth with OVCAR-3 ovarian is 26.5%; in the test with HS 578T breast it was 12.6%; with NCI/ADR-RES ovarian it was 0.873% (active); in the test on T-47D breast, 38.5%.
